In PubChem BioAssay (EPA / NIEHS):
Where “and” joins values, the source holds several entries; their conditions need not be identical. Identical values can stand only once. A structure can be active in one record and inactive in another. Calls of active or inactive are those of the source. Rule for the calls: active = hit-call score of the fitted dose curve at least 0.9, where 1 is the maximum; inactive = score below 0.9.

Read-out: Human Leukocyte Antigen - DR isotype (HLADR), HLA-DRA (gene 3122)
Assay: BSK_BE3C_HLADR: BioMAP Diversity Plus: BE3C Assay for Human Leukocyte Antigen - DR isotype (HLADR) Biomarker Activity (AID 2283032)
Settings: primary human bronchial epithelial cells; actives raise or lower the signal
Procedure: BSK_BE3C is a cell-based, multiplexed-readout assay that uses bronchial epithelial cell, a human lung primary cell, with measurements taken at 24 hours after chemical dosing in a 96-well plate.BSK_BE3C_HLADR is an assay component measured in the BSK_BE3C assay. It measures HLA-DR antibody related to regulation of gene expression using ELISA technology.Data from the assay component BSK_BE3C_HLADR was analyzed into 1 assay endpoint. This assay endpoint, BSK_BE3C_HLADR, was analyzed with bidirectional fitting relative to DMSO as the negative control and baseline of activity. Using a type of binding reporter, gain or loss-of-signal activity can be used to understand changes in the signaling as they relate to the gene HLA-DRA. Furthermore, this assay endpoint can be referred to as a primary readout, because this assay has produced multiple assay endpoints where this one serves a signaling function. To generalize the intended target to other relatable targets, this assay endpoint is annotated to the cell adhesion molecules intended target family, where the subfamily is MHC Class II.
The levels of cell surface (or secreted, indicated by the prefix "s") biomarker endpoints were measured by ELISA. Overt cytotoxicity to cells in confluent adherent cultures (all systems other than the BT system) was assessed by measuring total protein levels using sulforhodamine B (SRB) staining in parallel cultures at the time of biomarker measurements, indicated as SRB endpoints. For proliferation assays for adherent cell types, individual cell types are cultured at sub-confluence and relative cell numbers quantified by SRB staining at time points optimized for each system (48 h: 3C and CASM3C systems; 72 h: BT and HDF3CGF systems; 96 h: SAg system). SRB was performed by staining cells with 0.1% SRB after fixation with 10% TCA and reading wells at 560 nm.Viability and proliferation of PBMC (T cells) was quantified by Alamar Blue reduction for the SAg and BT systems. For PBMC viability (referred to as PBMC Cytotoxicity within the assay endpoint names), cells were plated (75,000/well in a 96-well plate) and then chemical samples added for 1 h before addition of activators, SEB and TSST-1 (20 ng/mL final concentration each). Cells were incubated for 90 h. Then, Alamar Blue (20 uL/well) (Invitrogen, Cat DAL1100) was added for 6 h, and the plates were read with a fluorescence microplate reader at 546/580 nm (excitation/emission). For PBMC proliferation, cells were plated and activated as above but incubated for only 16 h prior to addition of Alamar Blue. Plates were read after 6 h.

| SMILES | outcome | AC50 |
| --- | --- | --- |
| FC(F)(F)C(F)(F)C(F)(F)C(F)(F)C(F)(F)C(F)(F)C(F)(F)Br | inactive | – |
| FC(F)(F)C(F)(F)C(F)(F)CI | inactive | – |
| O=C(O)C=C(C(F)(F)F)C(F)(F)F | inactive | – |
| FC1CC(F)(F)C(F)(F)C1(F)F (stereo not given) | inactive | – |
| C=CC/C=C/C/C=C/C/C=C/C | inactive | – |
| CCCCCCCCC(F)(F)C(F)(F)C(F)(F)C(F)(F)C(F)(F)C(F)(F)F | inactive | – |
| FC(F)(I)C(F)(F)C(F)(F)C(F)(F)I | – | 49.2 µM (active) and 46.2 µM (active) and 46.8 µM (active) |
| CCCCC(CC)COP(=O)(O)OCC(CC)CCCC (stereo not given) | – | 29.3 µM (active) and 31.6 µM (active) |
| CCCCOCCOCCOC(=O)CCCCC(=O)OCCOCCOCCCC | inactive | – |
| O=S(=O)(OCC(F)F)C(F)(F)F | inactive | – |
| OCC(F)(F)C(F)(F)C(F)(F)C(F)F | inactive | – |
| O=C(O)C(F)(F)C(F)(F)C(F)(F)C(F)(F)C(F)(F)C(F)(F)C(F)(F)C(F)(F)C(F)(F)C(F)(F)C(F)(F)C(F)(F)C(F)(F)F | inactive | – |
| O=C(O)C(F)(F)C(F)(F)F | inactive | – |
| O=C(O)C(F)(OC(F)(F)C(F)(OC(F)(F)C(F)(OC(F)(F)C(F)(F)C(F)(F)F)C(F)(F)F)C(F)(F)F)C(F)(F)F (stereo not given) | inactive | – |
| FC(F)(F)C(F)(F)C(F)(F)C(F)(F)CCI | inactive | – |
| Cc1ccc(S(=O)(=O)OCC(F)(F)C(F)(F)C(F)(F)C(F)(F)C(F)(F)C(F)F)cc1 | inactive | – |
| O=C(Cl)C(F)(F)C(F)(F)C(F)(F)C(F)(F)C(F)(F)C(F)(F)C(F)(F)C(F)(F)F | – | 50 µM (active) and 48.6 µM (active) and 50.7 µM (active) |
| FC(F)(F)C(F)(F)C(F)(F)C(F)(F)C(F)(F)C(F)(F)CC1CO1 (stereo not given) | inactive | – |
| Nc1ccc([N+](=O)[O-])cc1O | inactive | – |
| CCCCNc1ccccc1 | inactive | – |

| SMILES | outcome | AC50 |
| --- | --- | --- |
| CCc1c(Br)c(Br)c(Br)c(Br)c1Br | inactive | – |
| O=C(O)C(F)(OC(F)(F)C(F)(OC(F)(F)C(F)(F)C(F)(F)F)C(F)(F)F)C(F)(F)F (stereo not given) | inactive | – |
| FC(F)(F)C(F)(F)CNCC(F)(F)C(F)(F)F | inactive | – |
| C=C(C)C(=O)OCCC(F)(F)C(F)(F)C(F)(F)C(F)(F)C(F)(C(F)(F)F)C(F)(F)F | inactive | – |
| FC(F)(Br)C(F)(F)C(F)(F)C(F)(F)C(F)(F)C(F)(F)Br | inactive | – |
| FC(F)(F)C(F)(F)C(F)(F)C(F)(F)C(F)(F)C(F)(F)C(F)(F)I | inactive | – |
| CC(C)(C)C(=O)CC(=O)C(F)(F)C(F)(F)C(F)(F)F | inactive | – |
| C#C[C@]1(O)CC[C@H]2[C@@H]3CCc4cc(OC)ccc4[C@H]3CC[C@@]21C | – | 6.9 µM (active) |
| C=CC(=O)OCC(F)(F)C(F)(F)C(F)(F)C(F)(F)COC(=O)C=C | – | 40.4 µM (active) and 42.4 µM (active) |
| O=P(O)(O)OCCC(F)(F)C(F)(F)C(F)(F)C(F)(F)C(F)(F)C(F)(F)F | inactive | – |
| C=CC(F)(F)C(F)(F)C(F)(F)C(F)(F)C(F)(F)C(F)(F)C(F)(F)C(F)(F)C=C | inactive | – |
| O=S(=O)(O)C(F)(F)C(F)(F)C(F)(F)C(F)(F)C(F)(F)C(F)(F)C(F)(F)F | inactive | – |
| C=CC(=O)OCC(F)(F)C(F)(F)C(F)(F)C(F)(F)C(F)(F)C(F)(F)C(F)(F)F | inactive | – |
| N=C(N)C(F)(F)C(F)(F)C(F)(F)C(F)(F)C(F)(F)C(F)(F)C(F)(F)F | inactive | 43.1 µM (active) |
| CCCCCCCOC(=O)c1ccccc1C(=O)OCCCCCCC | inactive | – |
| O[Si](c1ccccc1)(c1ccccc1)c1ccccc1 | inactive | – |
| OCCCC(F)(F)C(F)(F)C(F)(F)F | inactive | – |
| O=C(O)C(F)(F)C(F)(F)C(F)F | inactive | – |
| Oc1ccc(Nc2ccccc2)cc1 | inactive | – |
